Data taken from the supplement of paper PMC7156485.
± gives the standard deviation of the averaged measurements.

Key:
Conditions in all cases: concentration: 10 µM; 24 h
[1] = test system: HCC1569; assay: cell number relative to DMSO (% of DMSO); higher = more cells (less growth inhibition / toxicity)
Outline: (§1)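 For HCC1569 and TDF cells, compounds at 10 µM were applied for 24 h at 37 °C in triplicate in 384-well plates. Cells were fixed in 3.7% formaldehyde, stained for H1.0 and with DAPI, and imaged at ×10 over six fields per well. The endpoint, H1.0 nuclear intensity or cell number, is shown as percent of the plate control using the median of replicates. Positional effects were smoothed for HCC1569 only.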

[2] = test system: TDF; assay: as above
Outline: as §1

[3] = test system: TDF; assay: H1.0 immunofluorescence intensity relative to DMSO (% of DMSO); higher = stronger H1.0 induction, active = 120 or more
Outline: as §1

[4] = test system: HCC1569; assay: H1.0 immunofluorescence intensity relative to DMSO (% of DMSO); higher = stronger H1.0 induction, active = 140 or more
Outline: as §1
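Throughout, for H1.0 immunofluorescence intensity relative to DMSO: TDF is a line of transformed human dermal fibroblasts of mesenchymal origin.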
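Throughout, for cell number relative to DMSO: TDF denotes transformed human dermal fibroblasts of mesenchymal origin.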

Row | SMILES | cell number [1] | cell number [2] | H1.0 immunofluorescence intensity [3] | H1.0 immunofluorescence intensity [4]
1 | C=CC(C)(O)CCC1C(=C)CCC2C(C)(C)CCCC12C (stereo not given) [Manool] | 104 | 87.8 | 99.4 (inactive) | 90.8 (inactive)
2 | NC(=O)c1nnn(Cc2cc(Cl)c(C(=O)c3ccc(Cl)cc3)c(Cl)c2)c1N | 75 | 73.8 | 95.5 (inactive) | 151 (active)
3 | CC(C)CN(CC(O)C(Cc1ccccc1)NC(=O)OC1CCOC1)S(=O)(=O)c1ccc(N)cc1 (stereo not given) [Amprenavir] | 103 | 101 | 100 (inactive) | 108 (inactive)
4 | Cl.Cl.Cl.NCCCCNCCCN [Spermidine trihydrochloride] | 99.7 | 97.2 | 102 (inactive) | 82 (inactive)
5 | O=C(NO)c1cccc(C(=O)NCCc2ccccc2)c1 [N1-hydroxy-N3-phenethylisophthalamide] | 105 | 88 | 90.4 (inactive) | 101 (inactive)
6 | COc1cc2c3cc1Oc1c(OC)c(OC)cc4c1C(Cc1ccc(O)c(c1)Oc1ccc(cc1)CC3N(C)CC2)N(C)CC4.Cl.Cl (stereo not given) | 90.4 | 92.2 | 104 (inactive) | 109 (inactive)
7 | NC1CONC1=O [D-Cycloserine] | 98.8 | 96.8 | 97.5 (inactive) | 92.1 (inactive)
8 | CCn1cc(C(=O)O)c(=O)c2cc(F)c(N3CCNC(C)C3)c(F)c21 (stereo not given) [Lomefloxacin] | 101 | 90.9 | 95.3 (inactive) | 100 (inactive)
9 | CC(C)=CCCC(C)=CCCC(C)=CCSCC(=O)O [Farnesylthoiacetic acid] | 100 | 101 | 97.7 (inactive) | 96.1 (inactive)
10 | C=CC(=O)c1ccc2ccccc2c1 | 99.7 | 92 | 103 (inactive) | 113 (inactive)
11 | Br.CCSC(=N)N [S-Ethylisothiourea hydrobromide] | 102 | 109 | 97.1 (inactive) | 88 (inactive)
12 | CCOC(=O)C(CCc1ccccc1)NC(C)C(=O)N1C(C(=O)O)CC2CCCC21 (stereo not given) [Ramipril] | 105 | 105 | 94.6 (inactive) | 111 (inactive)
13 | COc1ccc2c(c1)c(CC(=O)O)c(C)n2C(=O)c1ccc(Cl)cc1 [Indomethacin] | 101 ± 1.8 | 106 ± 20 | 91.3 (inactive) | 102 (inactive)
14 | Cl.Cl.Cl.Ic1ccc(N2CCN(Cc3c[nH]c4ncccc34)CC2)cc1 [L-750,667 trihydrochloride] | 103 | 101 | 103 (inactive) | 108 (inactive)
15 | Cl.O=C(OCCN1CCOCC1)C1(c2ccccc2)CCCCC1 | 99.8 | 111 | 90.5 (inactive) | 94 (inactive)
16 | Cc1cc(F)c(Nc2ncnc3cc(OCc4ccccc4)ccc23)cc1O.Cl | 91.6 | 105 | 94.5 (inactive) | 138 (inactive)
17 | CCCCCCCCCCCC=CC(C)(C)C=CCCCC(=O)O [7,7-Dimethyl-(5Z,8Z)-eicosadienoic acid] | 102 | 101 | 91.9 (inactive) | 92.2 (inactive)
18 | Cc1nccn1CC1CCc2c(c3ccccc3n2C)C1=O (stereo not given) [Ondansetron] | 103 | 104 | 95.4 (inactive) | 118 (inactive)
19 | CC1=C2C(=COC(C)C2C)C(=O)C(C(=O)O)=C1O (stereo not given) [Citrinin] | 104 | 102 | 101 (inactive) | 97.8 (inactive)
20 | COc1cc2oc(-c3ccc(O)c(O)c3)cc(=O)c2c(O)c1OC | 75 | 82 | 91.1 (inactive) | 118 (inactive)
21 | CCC1C(=O)N(C)c2cnc(Nc3ccc(C(=O)NC4CCN(C)CC4)cc3OC)nc2N1C1CCCC1 (stereo not given) | 27.1 | 32.4 | 157 (active) | 136 (inactive)
22 | O=C(O)Cc1c[nH]c2ccc(O)cc12 [(5-hydroxy-3H-indol-3-yl)acetic acid] | 105 | 94.7 | 94.7 (inactive) | 103 (inactive)
23 | O=C1NC(=O)C(=Cc2cccc(C(F)(F)F)c2)S1 [PIM1/2 Kinase Inhibitor V] | 102 | 103 | 102 (inactive) | 108 (inactive)
24 | CC(F)(F)CN1CCOc2c(nn(-c3ccccc3Cl)c2-c2ccc(Cl)cc2)C1=O | 104 | 101 | 93.5 (inactive) | 88.3 (inactive)
25 | C[N+](C)(C)CCCCCC[N+](C)(C)C.[Cl-].[Cl-] [Hexamethonium dichloride] | 98 | 99.9 | 95.6 (inactive) | 87.7 (inactive)

Row | SMILES | cell number [1] | cell number [2] | H1.0 immunofluorescence intensity [3] | H1.0 immunofluorescence intensity [4]
26 | OCCn1cc(-c2cnc3nnn(Cc4ccc5ncccc5c4)c3n2)cn1 | 99.6 | 98.7 | 99 (inactive) | 99.8 (inactive)
27 | CCCCCCCCC=CCCCCCCCCCCCC(=O)O [13(Z)-Docosenoic acid] | 104 | 108 | 95.2 (inactive) | 102 (inactive)
28 | Cc1c(Cl)cccc1Nc1ccccc1C(=O)O [Tolfenamic acid] | 105 | 105 | 104 (inactive) | 95 (inactive)
29 | O=C(CCCN1CCN(c2ccccn2)CC1)c1ccc(F)cc1 [Azaperone] | 98.6 | 112 | 96.7 (inactive) | 103 (inactive)
30 | CC(=O)OCC1OC([S-])C(OC(C)=O)C(OC(C)=O)C1OC(C)=O.CCP(CC)CC.[Au+] (stereo not given) [Auranofin] | 38 | 15.4 | 155 (active) | 146 (active)
31 | CCOC(=O)C1=CC2(CC)CCCN3CCc4c(n1c1ccccc41)C32 (stereo not given) [Vinpocetine] | 101 ± 3 | 106 ± 5.3 | 93.2 (inactive) | 98.8 (inactive)
32 | CC1(C)CC=C(c2ccccc2)c2cc(/C=C/c3ccc(C(=O)O)cc3)ccc21 | 99.1 | 91.6 | 101 (inactive) | 111 (inactive)
33 | CC(O)C1C(=O)N2C(C(=O)O)=C(SC3CNC(C(=O)N(C)C)C3)C(C)C12 (stereo not given) [Meropenem] | 105 | 98.2 | 97 (inactive) | 94.3 (inactive)
34 | C[C@H](CCC(=O)O)[C@H]1CC[C@H]2[C@@H]3C[C@H](O)[C@@H]4C[C@H](O)CC[C@]4(C)[C@H]3CC[C@]12C [(3alpha,5beta,6alpha)-3,6-dihydroxycholan-24-oic acid] | 101 | 98.6 | 97.3 (inactive) | 106 (inactive)
35 | NC(N)=NCc1cccc(I)c1 [N-(3-iodobenzyl)guanidine] | 108 | 97.3 | 104 (inactive) | 105 (inactive)
36 | CC12CC3CC(C)(C1)CC(N)(C3)C2.Cl [Memantine hydrochloride] | 106 | 96 | 101 (inactive) | 98.3 (inactive)
37 | O=C(Nc1ccccc1C(=O)Nc1ccc(CCO)cc1)c1ccc([N+](=O)[O-])cc1 [N-(4-(2-hydroxyethyl)phenyl)-2-(4-nitrobenzamido)benzamide] | 82.4 | 90.9 | 101 (inactive) | 144 (active)
38 | Cn1cnc([N+](=O)[O-])c1Sc1ncnc2nc[nH]c12 [Azathioprine] | 99.15 ± 0.87 | 101.8 ± 0.74 | 94.9 (inactive) | 97.6 (inactive)
39 | CCCC1OC2CC3C4CCC5=CC(=O)C=CC5(C)C4C(O)CC3(C)C2(C(=O)CO)O1 (stereo not given) [Budesonide] | 97.2 | 94.1 | 82 (inactive) | 96.4 (inactive)
40 | CC(=O)SC1CC2=CC(=O)CCC2(C)C2CCC3(C)C(CCC34CCC(=O)O4)C12 (stereo not given) [Spironolactone] | 99.1 ± 3.8 | 105 ± 7.3 | 92.2 (inactive) | 104 (inactive)
41 | CCCn1c(=O)c2[nH]c(-c3ccc(OCC(=O)NCCN)cc3)nc2n(CCC)c1=O [Xanthine amine congener] | 97.6 | 104 | 98 (inactive) | 110 (inactive)
42 | CSc1nc(N)c2ncn(C3OC(COP(=O)([O-])OP(=O)([O-])OP(=O)([O-])[O-])C(O)C3O)c2n1.[Na+].[Na+].[Na+].[Na+] (stereo not given) [2-Methylthioadenosine triphosphate tetrasodium] | 102 | 109 | 93 (inactive) | 95.7 (inactive)
43 | O=C(O)/C=C/c1ccc(O)c(O)c1 [Caffeic acid] | 98.5 ± 1.5 | 99.8 ± 4.1 | 94.5 (inactive) | 96.2 (inactive)
44 | CC(C)CCC[C@@H](C)[C@H]1CC[C@H]2[C@@H]3CC(=O)[C@H]4C[C@@H](O)CC[C@]4(C)[C@H]3CC[C@]12C [(3beta,5alpha)-3-hydroxycholestan-6-one] | 105 | 92.5 | 98.5 (inactive) | 98.6 (inactive)
45 | CC(C)(C)c1cc(O)ccc1O [tert-Butylhydroquinone] | 104 | 97.2 | 96.4 (inactive) | 89.1 (inactive)
46 | CC1=c2[nH]c3c(c2CCN1)C=CC(=O)C=3.Cl.O.O | 98.2 | 89 | 97.7 (inactive) | 144 (active)
47 | COc1ccccc1N1CCN(CCCCNC(=O)c2ccc3ccccc3c2)CC1 | 99.1 | 111 | 106 (inactive) | 97.4 (inactive)
48 | Cc1cc(Nc2cc(N3CCN(C)CC3)nc(Sc3ccc(NC(=O)C4CC4)cc3)n2)n[nH]1 [Tozasertib] | 70.4 | 46.5 | 99.2 (inactive) | 156 (active)
49 | O=C(O)CCCC(O)C=CC=CC=CC(O)CC=CCCCCCO (stereo not given) [20-Hydroxy-leukotriene B4] | 100 | 101 | 95.2 (inactive) | 108 (inactive)
50 | CC(C)C(CO)Nc1nc(Nc2cccc(Cl)c2)c2ncn(C(C)C)c2n1 (stereo not given) | 65.5 | 60.6 | 120 (inactive) | 174 (active)
